The results in this text go back to PubChem BioAssay AID2597 (National Center for Advancing Translational Sciences (NCATS), 2010).

Structures are written as SMILES. Inconclusive results are not listed. A call without a number means that no potency is given here. Activity calls are given as the source filed them. Calls follow the shape of the dose curve; as a rule, active = well fitted curve in the direction sought with a large enough effect; inconclusive = small, poorly fitted or top-dose-only effect, or effect the other way, or another doubt; inactive = no such curve, though single readings can be large or run the other way.

The target in the assay is Lysosomal acid glucosylceramidase (Homo sapiens) (UniProt P04062). Put plainly: qHTS Assay for Inhibitors and Activators of N370S glucocerebrosidase as a Potential Chaperone Treatment of Gaucher Disease: Purified N370S Glucocerebrosidase. The note with it: purified N370S GC, 4-MU-glucoside fluorescence, 40 min; series mostly up to 76.9 µM. From the text: NIH Chemical Genomics Center [NCGC] NIH Molecular Libraries Probe Production Centers Network [MLPCN] MLPCN Grant: MH086442-01 Assay Submitter (PI): Wei Zheng Glucocerebrosidase (GC) catalyzes the hydrolysis of beta-glucocerebroside to glucose and ceramide in lysosomes. Mutations in the glucocerebrosidase gene result in Gaucher disease, an autosomal recessive lysosomal storage disorder. Many of the mutations encountered in patients with Gaucher disease are missense alterations that may cause misfolding, decreased stability and/or mistrafficking of this lysosomal protein. […] These inhibitors include iminosugar analogs and three non-iminosugar inhibitors identified from a previous HTS of 62,000 compounds with the wild type recombinant enzyme. However, the enhancement of enzyme activity by the chaperone action of an enzyme inhibitor must be balanced against the direct inhibition of the enzyme. An enzyme activator could also function as a chaperone by binding to the enzyme and helping to correct its misfolding and mistrafficking. While activators for GC have not yet been identified, they may have better therapeutic potential than inhibitors. Therefore the discovery and development of chemical activators may provide a new strategy for the chaperone therapy. We have optimized a new assay using N370S mutant GC derived from the spleen of a Gaucher patient. […] In addition, the MLPCN compound library has expanded, which increases the chance of finding new and better probes. This assay characterizes compound activity using purified mutant enzyme instead of tissue homogenate. Compound activity differences may be due to the absence of endogenous cofactors found in tissue homogenate.
Chain of Lysosomal acid glucosylceramidase (Homo sapiens) (P04062 whole entry N409S): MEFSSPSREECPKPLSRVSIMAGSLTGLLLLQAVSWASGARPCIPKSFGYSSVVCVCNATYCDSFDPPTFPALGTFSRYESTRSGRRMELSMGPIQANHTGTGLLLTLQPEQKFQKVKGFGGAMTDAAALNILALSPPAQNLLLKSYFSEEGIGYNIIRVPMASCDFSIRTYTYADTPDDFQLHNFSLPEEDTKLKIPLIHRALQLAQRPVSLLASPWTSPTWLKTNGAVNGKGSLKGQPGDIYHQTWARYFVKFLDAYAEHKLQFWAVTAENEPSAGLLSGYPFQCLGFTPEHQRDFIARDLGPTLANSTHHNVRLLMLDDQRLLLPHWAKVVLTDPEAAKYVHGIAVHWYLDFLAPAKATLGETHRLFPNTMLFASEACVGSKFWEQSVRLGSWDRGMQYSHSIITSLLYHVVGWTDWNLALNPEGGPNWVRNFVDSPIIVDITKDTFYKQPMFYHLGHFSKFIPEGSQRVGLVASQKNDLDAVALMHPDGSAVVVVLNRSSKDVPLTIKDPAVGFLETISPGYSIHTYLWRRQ
NCGC Assay Protocol Summary: This is a fluorogenic enzyme assay with 4-methylumbelliferyl-beta-D-glucopyranoside as the substrate and purified N370S glucocerebrosidase as the enzyme preparation. Upon the hydrolysis of this fluorogenic substrate, the resulting product, […] which can be detected by a standard fluorescence plate reader. Data were normalized to the controls for basal activity (without enzyme) and 100% activity (with enzyme). The AC50 values were determined from concentration-response data modeled with the standard Hill equation. Assay buffer: 50 mM citric acid (titrated with potassium phosphate to pH 5.0), 100 mM potassium chloride, 10 mM sodium chloride, 1 mM magnesium chloride, 0.01% Tween-20. 1536-well assay protocol: (1) Add 2 ul/well of glucocerebrosidase enzyme solution (5 nM final) (2) Add 23 nL compounds in DMSO solution. The final titration was 0.5 nM to 58 uM. (3) Add 2 ul of substrate (1 mM final) (4) Incubate at 37C for 40 min. (5) Add 2 ul stop solution (1M NaOH and 1M Glycine mixture, pH 10) (6) Detect the assay plate in a ViewLux plate reader (PerkinElmer) with Ex=365 nm and Em=440nm. Keywords: Glucocerebrosidase, beta-glucosidase, Gaucher Disease, pharmacological chaperone, chaperone therapy, high throughput screening, glucocerebrosidase inhibitor, MLSMR, MLSCN, NIH Roadmap, qHTS and NCGC
As to `Cc1ccc(S(=O)(=O)N2CCN(c3nc(-c4cccs4)nc4ccccc34)CC2)cc1`, the Potency result was “inactive”.

For the compound `COc1cccc(S(=O)(=O)N2CCN(c3nc(-c4cccs4)nc4ccccc34)CC2)c1`, the Potency result was “inactive”.

For the compound `CC(C)(C)C(=O)OCCNc1nc(-c2ccccc2)nc2ccccc12`, the Potency was 8.91 µM (active).

As for `O=S(=O)(c1ccc(F)cc1)N1CCN(c2nc(-c3cccc(Br)c3)nc3ccccc23)CC1`, the Potency entry was “inactive”.

Consider `O=S(=O)(c1ccc(Cl)cc1)N1CCN(c2nc(Nc3cc(Cl)ccc3O)nc3ccccc23)CC1`, for which the Potency is 14.1 µM (active).

Consider `O=S(=O)(c1ccccc1C(F)(F)F)N1CCN(c2nc(-c3cccs3)nc3ccccc23)CC1`, for which the Potency result was “inactive”.

On to `O=S(=O)(c1ccc(Cl)cc1)N1CCN(c2nc(-c3cccs3)nc3ccccc23)CC1`, for which the Potency entry was “inactive”.

`O=S(=O)(c1ccc(Cl)cc1)N1CCN(c2nc(-c3cccc(Br)c3)nc3ccccc23)CC1`: the Potency entry is “inactive”.

Turning to `S=C(NCCCc1cnc[nH]1)NCCCN(Cc1ccc(Cl)c(Cl)c1)c1ccc(Br)cn1`, the Potency is 2.51 µM (active).

As for `O=S(=O)(c1cccc2ccccc12)N1CCN(c2nc(-c3cccs3)nc3ccccc23)CC1`, the Potency result was “inactive”.

For `O=S(=O)(c1ccc(F)cc1)N1CCN(c2nc(-c3ccc(F)cc3)nc3cc(Cl)ccc23)CC1`, the Potency result is “inactive”.

With `O=C(c1ccc2c(c1)OCCO2)N1CCN(c2nc(-c3cccs3)nc3ccccc23)CC1`, the Potency entry is “inactive”.

For the compound `NS(=O)(=O)c1ccc(S(=O)(=O)N2CCN(c3nc(-c4cccs4)nc4ccccc34)CC2)cc1`, the Potency result was “inactive”.

With `OCCNc1nc(-c2cccs2)nc2ccccc12`, the Potency result was “inactive”.

On to `O=S(=O)(c1ccc2c(c1)OCCO2)N1CCN(c2nc(-c3cccs3)nc3ccccc23)CC1`, for which the Potency entry was “inactive”.

Consider `COc1ccc(-c2nc(N3CCN(S(=O)(=O)c4ccc(F)cc4)CC3)c3ccccc3n2)cc1`, for which the Potency result was “inactive”.

In the case of `N#Cc1ccc(S(=O)(=O)N2CCN(c3nc(-c4cccs4)nc4ccccc34)CC2)cc1`, the Potency result was “inactive”.

With `Cc1ccc(S(=O)(=O)N2CCN(c3nc(-c4ccc(F)cc4)nc4cc(Cl)ccc34)CC2)cc1`, the Potency result was “inactive”.

In the case of `CC(C)(C)c1ccc(S(=O)(=O)N2CCN(c3nc(-c4cccs4)nc4ccccc34)CC2)cc1`, the Potency entry is “inactive”.

For `O=S(=O)(c1ccc2c(c1)OCCO2)N1CCN(c2nc(-c3ccccc3)nc3ccccc23)CC1`, the Potency result was “inactive”.

For the compound `O=S(=O)(c1ccc(Cl)cc1)N1CCN(c2nc(-c3ccc(F)cc3)nc3cc(Cl)ccc23)CC1`, the Potency result is “inactive”.

For `c1csc(-c2nc(NCC3CCCO3)c3ccccc3n2)c1` (centres undefined), the Potency entry was “inactive”.

As to `O=S(=O)(c1cccs1)N1CCN(c2nc(-c3cccs3)nc3ccccc23)CC1`, the Potency entry is “inactive”.

Take `O=S(=O)(c1ccc(F)cc1)N1CCN(c2nc(-c3cccs3)nc3cc(Cl)ccc23)CC1`: the Potency entry is “inactive”.

For `COc1ccc(-c2nc(N3CCN(S(=O)(=O)c4ccccc4)CC3)c3ccccc3n2)cc1`, the Potency entry is “inactive”.

In the case of `O=S(=O)(c1cccc(C(F)(F)F)c1)N1CCN(c2nc(-c3cccs3)nc3cc(Cl)ccc23)CC1`, the Potency result was “inactive”.

Turning to `Cc1ccc(-c2nc(N3CCN(S(=O)(=O)c4ccc(F)cc4)CC3)c3ccc(Cl)cc3n2)cc1`, the Potency entry is “inactive”.

As for `O=S(=O)(c1ccc(Cl)cc1)N1CCN(c2nc(-c3ccc(Cl)cc3)nc3ccccc23)CC1`, the Potency result was “inactive”.

On to `COc1ccc(S(=O)(=O)N2CCN(c3nc(-c4cccs4)nc4ccccc34)CC2)cc1`, for which the Potency result was “inactive”.

Consider `O=S(=O)(c1ccc(F)cc1)N1CCN(c2nc(-c3ccccc3)nc3cc(Cl)ccc23)CC1`, for which the Potency entry is “inactive”.

On to `O=S(=O)(c1ccccc1)N1CCN(c2nc(-c3ccc(F)cc3)nc3cc(Cl)ccc23)CC1`, for which the Potency entry was “inactive”.

Consider `Cc1ccccc1S(=O)(=O)N1CCN(c2nc(-c3cccs3)nc3ccccc23)CC1`, for which the Potency entry is “inactive”.

As to `Cc1cc(C)cc(N(CC(=O)NC2CCCCCC2)S(=O)(=O)c2c(C)[nH]c(=O)[nH]c2=O)c1`, the Potency is 1.58 µM (active).

Turning to `Cc1cccc(S(=O)(=O)N2CCN(c3nc(-c4cccs4)nc4ccccc34)CC2)c1`, the Potency result was “inactive”.

Consider `O=S(=O)(Cc1ccccc1)N1CCN(c2nc(-c3cccs3)nc3ccccc23)CC1`, for which the Potency result is “inactive”.

`COc1ccc(-c2nc(N3CCN(S(=O)(=O)c4ccc(C)cc4)CC3)c3ccccc3n2)cc1`: the Potency result is “inactive”.

For `CC(C)C(C)NC(=O)CSc1nc2scc(-c3ccco3)c2c(=O)n1-c1ccccc1` (centres undefined), the Potency result was “inactive”.

For the compound `O=S(=O)(c1ccccc1Cl)N1CCN(c2nc(-c3cccs3)nc3ccccc23)CC1`, the Potency result is “inactive”.

Turning to `O=S(=O)(c1ccc2ccccc2c1)N1CCN(c2nc(-c3cccs3)nc3ccccc23)CC1`, the Potency result was “inactive”.
